PubChem BioAssay AID743314 (Broad Institute, 2014)
Entries with a potency or affinity are not part of this list. Inconclusive results are not listed. Calls of active or inactive are those of the source.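 Rule for the calls: active = fitted half-maximal concentration no higher than twice the top tested dose, in every repeat run; inconclusive = repeat runs disagree, poor fit, or flat partial inhibition; inactive = the rest.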

Biological target: Endoplasmic reticulum aminopeptidase 1 (Homo sapiens) (UniProt Q9NZ08)
Sequence (Q9NZ08 whole entry, looked up): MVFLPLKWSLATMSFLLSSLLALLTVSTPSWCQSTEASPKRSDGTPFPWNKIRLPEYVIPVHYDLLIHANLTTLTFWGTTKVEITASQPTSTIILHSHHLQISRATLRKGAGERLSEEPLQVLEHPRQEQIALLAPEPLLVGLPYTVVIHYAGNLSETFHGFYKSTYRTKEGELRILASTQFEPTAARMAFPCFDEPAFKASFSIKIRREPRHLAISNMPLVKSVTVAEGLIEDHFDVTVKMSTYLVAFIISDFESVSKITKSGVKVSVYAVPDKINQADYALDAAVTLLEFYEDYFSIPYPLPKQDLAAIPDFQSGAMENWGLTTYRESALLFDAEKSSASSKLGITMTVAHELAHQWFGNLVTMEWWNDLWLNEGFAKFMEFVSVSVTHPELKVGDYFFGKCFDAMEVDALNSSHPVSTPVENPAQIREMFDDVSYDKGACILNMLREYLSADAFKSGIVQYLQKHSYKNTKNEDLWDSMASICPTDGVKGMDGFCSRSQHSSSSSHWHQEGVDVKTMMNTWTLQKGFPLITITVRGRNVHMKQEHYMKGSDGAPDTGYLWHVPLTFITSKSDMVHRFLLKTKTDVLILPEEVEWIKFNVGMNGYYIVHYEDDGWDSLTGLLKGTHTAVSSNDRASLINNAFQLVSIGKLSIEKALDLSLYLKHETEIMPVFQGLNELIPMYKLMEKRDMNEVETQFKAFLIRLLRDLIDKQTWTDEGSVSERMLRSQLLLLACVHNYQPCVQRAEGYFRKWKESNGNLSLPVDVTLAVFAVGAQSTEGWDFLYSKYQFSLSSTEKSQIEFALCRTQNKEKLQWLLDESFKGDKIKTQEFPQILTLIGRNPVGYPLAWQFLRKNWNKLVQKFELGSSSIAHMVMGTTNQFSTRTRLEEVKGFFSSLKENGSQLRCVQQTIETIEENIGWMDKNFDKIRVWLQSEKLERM
Experiment: ERAP1 aminopeptidase inhibitors, dose response, biochemical, cherry-pick, set 2, plate reader (AID 743314)
Settings: Recombinant ERAP1, Leu-AMC fluorescence, 60 min; series mostly up to 11 µM

outcome, inactive:
CCc1nnc(NC(=O)c2cc(S(=O)(=O)N3CCOCC3)ccc2N2CCCCC2)s1
CC(=O)N(C)C[C@H]1Oc2cc(C#CC(C)C)ccc2S(=O)(=O)N([C@@H](C)CO)C[C@H]1C
CC(C)[C@H](NC(N)=O)C(=O)NNC(=O)COc1cccc(C(F)(F)F)c1
COc1cccc(CN(C)Cc2cc(=O)oc3cc(O)c(Cl)cc23)c1
CN(CC(=O)Nc1ccccc1C(F)(F)F)C(=O)CSc1nnc(-c2ccncc2)n1C
C[C@@H]1CCCCO[C@H](CN(C)S(=O)(=O)c2ccccc2)[C@H](C)CN([C@H](C)CO)C(=O)c2cc(NS(=O)(=O)c3ccc(Cl)cc3)ccc2O1
O=S(=O)(Nc1cccc(-c2cn3c(n2)SCC3)c1)c1ccccc1F
CCCCCn1c(=NC(=O)c2ccco2)c(C(=O)OCC)cc2c(=O)n3ccccc3nc21
O=C(CC1CC1)N1[C@H](CO)[C@H](c2ccccc2)C12CN(Cc1cc(F)ccc1F)C2
COc1ccc(S(=O)(=O)N[C@@H]2C=C[C@H](CC(=O)NCc3ccccc3F)O[C@@H]2CO)cc1
C/C=C/c1ccc([C@H]2[C@@H](CO)N(CC3CCOCC3)C23CN(S(=O)(=O)CC)C3)cc1
CCC(=O)N1[C@@H](CO)[C@@H](c2ccccc2)C12CN(Cc1cccnc1)C2
COc1ccc2c3c(n(C)c2c1)[C@H](CO)N(C)CC31CN(C(=O)c2cccnc2)C1
Cc1noc(C)c1NC(=O)N(C)C[C@H]1Oc2c(NC(=O)Nc3ccc(F)cc3)cccc2C(=O)N([C@H](C)CO)C[C@H]1C
COc1ccc(CCOC(=O)CNC(=O)c2ccc(Cl)cc2Cl)cc1
CCn1cnc2c1c(=O)n(CC(=O)NCC(F)(F)F)c(=O)n2Cc1ccccc1
CN(C)C(=O)c1cccc(-c2ccc3c(c2)[C@H]2[C@H](CCN2Cc2nccs2)[C@@H](CO)N3)c1
COc1ccc(C2=NN(c3ccc(C(=O)O)cc3)C(c3ccc(OC)c(OC)c3)C2)cc1 (centres undefined)
CCCCCCc1c(C)c2ccc(OCC(=O)N[C@@H](Cc3ccccc3)C(=O)O)cc2oc1=O
Cc1noc(C)c1NC(=O)N(C)C[C@H]1Oc2c(NC(=O)Nc3ccc(F)cc3)cccc2C(=O)N([C@@H](C)CO)C[C@H]1C
Cc1nc2cc(NC(=O)C3COc4ccccc4O3)ccc2s1 (centres undefined)
CCn1cc(CN2CCCC(C(=O)Nc3ccc(-c4nc5ccccc5[nH]4)cc3)C2)c(C)n1 (centres undefined)
COc1ccc2c3c([nH]c2c1)[C@@H](CO)N(Cc1cc(F)ccc1F)CC31CN(C(=O)CN(C)C)C1
CC(C)c1ccc(OC(=O)c2cccc(S(=O)(=O)N3CCN(C)CC3)c2)cc1
Cn1cnc(Sc2ncnc3nc[nH]c23)c1[N+](=O)[O-]
COc1ccc(CN(C)C[C@H]2OCCCC[C@H](C)Oc3ccc(NC(=O)Nc4ccc(F)cc4)cc3C(=O)N([C@@H](C)CO)C[C@@H]2C)cc1
CN(C)C(=O)c1cccc(-c2ccc3c(c2)[C@@H]2[C@@H](CCN2Cc2nccs2)[C@@H](CO)N3)c1
C[C@H](CO)N1C[C@H](C)[C@H](CN(C)CC2CCCCC2)Oc2ncc(-c3ccc(F)cc3)cc2C1=O
O=C(CSc1nnc2ccc(-c3ccc(F)cc3)nn12)N1CCCC1
C[C@@H]1CN([C@@H](C)CO)C(=O)c2cc(NC(=O)CCN3CCOCC3)ccc2O[C@@H]1CN(C)S(=O)(=O)c1ccccc1
C[C@@H]1CN([C@H](C)CO)C(=O)c2cccc(NC(=O)Nc3ccccc3)c2O[C@@H]1CN(C)Cc1ccc(C(=O)O)cc1
CCCC#Cc1ccc(CC[C@H]2O[C@H]3CC[C@H](CO)O[C@H]3C[C@@H]2NC(=O)CN2CCOCC2)cc1
CN(Cc1ccccc1)C(=O)c1ncn(C)c1C(=O)N(C)Cc1ccccc1
Cc1cccc(NC(=O)Nc2ccc3c(c2)C(=O)N(C)[C@H]2CC[C@H](CC(=O)O)O[C@H]2CO3)c1
COc1ccc([N+](=O)[O-])cc1NS(=O)(=O)c1cccc(C(=O)O)c1
COc1ccc(-c2c(C)c3ccc(O)cc3oc2=O)cc1OC
COc1ccc(CN(C)C[C@H]2Oc3c(NC(=O)NC4CCCCC4)cccc3C(=O)N([C@@H](C)CO)C[C@H]2C)cc1
CC(Sc1nnc(-c2cccnc2)n1C)C(=O)N1CCOCC1 (centres undefined)
COc1ccc(CN(C)C(=O)CCCNC(=O)c2ccc(Cl)cc2)cc1
